Bioassay records: PubChem BioAssay, National Center for Advancing Translational Sciences (NCATS)
FBPA Giardia inh: blocks Giardia fructose-bisphosphate aldolase activity | purified Giardia FBPA | Potency, µM (series often up to 59.6 µM), hits mostly inhibitors | A8B2U2 | 0.71% of 290,000 active; note: nearly all actives have a fitted effect of over 55% in size
Target sequence (A8B2U2 whole entry, looked up): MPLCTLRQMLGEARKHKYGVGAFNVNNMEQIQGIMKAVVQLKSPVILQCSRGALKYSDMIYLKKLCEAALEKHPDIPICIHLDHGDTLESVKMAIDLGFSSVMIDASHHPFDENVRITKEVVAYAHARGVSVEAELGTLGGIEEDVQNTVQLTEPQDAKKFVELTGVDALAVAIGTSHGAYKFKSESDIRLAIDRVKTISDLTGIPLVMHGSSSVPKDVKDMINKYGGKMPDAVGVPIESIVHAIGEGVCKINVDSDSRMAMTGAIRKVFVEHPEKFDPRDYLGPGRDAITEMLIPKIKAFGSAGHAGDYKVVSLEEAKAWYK
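40 nM FBPA preincubated 10 min at RT with compound (up to 57.5 uM final), then substrate plus GAPDH/TPI/NAD/arsenate coupling and diaphorase/resazurin added. Fluorescence read after 20 min at RT, 525/598 nm.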
LmPK inh: blocks Leishmania mexicana pyruvate kinase activity. purified LmPK, Kinase-Glo ATP luminescence, 1 h. 0.37% of 290,000 active. Potency, µM (series often up to 57.5 µM), actives largely listed as inhibitors. AID 1721. Q27686
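Kinase-Glo luminescence read after 1 h RT reaction of 0.1 nM LmPK with 0.5 mM PEP and 0.1 mM ADP. Activity scaled between uninhibited and enzyme-free controls.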
TbPYK inhibitor: inhibitors of Trypanosoma brucei pyruvate kinase | 0.12% of 410,000 active | Potency, µM (highest dose often 76.8 µM), most hits filed as inhibitors | Q57TT1 | TbPYK enzyme, Kinase-Glo Plus ATP luminescence, 45 min; note: nearly all actives have a fitted effect of over 50% in size
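Assay buffer: 50 mM TEA pH 7.2, 100 mM KCl, 10 mM MgCl2, 0.05% BSA, 0.01% Tween-20. Pyruvate kinase from T. brucei plus substrate met compound, then ADP (130 uM final). Luminescence was read post 45 min RT.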
Shiga toxin inh: Shiga toxin inhibition; AID 2315; 9.2% of 290,000 active; inhibition, % at 38.7 µM; Vero cells, Shiga toxin protein synthesis inhibition reporter; in the data active = inhibition mostly above about 28%, no sharp cut-off; inactive = mostly below about 43%
RE007 growth inh: less growth of the S. pombe RE007 Vpr strain | S. pombe RE007 Vpr strain, BacTiter-Glo ATP luminescence, 24 h | Potency, µM (titrated, usually from 92.2 µM), most hits filed as inhibitors | 0.21% of 360,000 active; active = well fitted falling curve with a large enough effect; note: nearly all actives have a fitted effect of over 50% in size
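Fission yeast strain RE007, carrying one chromosomally integrated HIV-1 vpr copy, was seeded at OD 0.01 in PMG+AL medium with 23 nL pinned compound. After 24 h at 30 °C and 99% humidity, viability was read by BacTiter-Glo luminescence.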
Cycloheximide cs: counter-screen for Shiga toxin inhibitors: cycloheximide protein synthesis inhibition. cell reporter, cycloheximide protein synthesis inhibition counterscreen. max response, %. 12% of 300,000 active. AID 2314; in the data active = max response mostly above about 13%, no sharp cut-off; inactive = mostly below about 14%; note: read at 38.3 µM for the half of the compounds with a filed dose
A number is an active result; – = inactive; ? = inconclusive; · = not tested or not shown; [ ] = dose if it differs, or a comment. The entries come from a sample that favours hits as a whole. Unless noted, calls come from the whole dose curve; as a rule, active = well fitted curve in the direction sought with a large enough effect; inconclusive = small, poorly fitted or top-dose-only effect, or another doubt; inactive = no such curve, though single readings can be large; an effect the other way counts as inactive or inconclusive.

SMILES | FBPA Giardia inh | LmPK inh | TbPYK inhibitor | Shiga toxin inh | RE007 growth inh | Cycloheximide cs
CSC1=N/C(=C/c2cccnc2)C(=O)N1Cc1ccc(Cl)cc1 | – | – | – | – | – | 44
CC(C)c1ccc(NC(=S)Nc2ccc3cn[nH]c3c2)cc1 | – | – | – | 73 | – | 22
CCC1CCCCN1Cc1nc2ccccc2c(=O)n1CC(C)=O (stereo not given) | – | – | – | 75 | – | 34
O=C(N/N=C/c1ccc(-c2ccc([N+](=O)[O-])cc2)o1)[C@H]1C[C@@H]1c1ccccc1 | – | – | – | – | – | –
N=C(N)c1ccc(OCCCOc2ccc(C(=N)N)cc2)cc1 | · | · | – | · | · | ·
C/C(=N\Nc1ccc(C)c(Cl)c1)c1ccncc1 | – | – | – | – | – | 30
CCCN1CCc2c(sc(NC(=S)NC(=O)c3ccccc3)c2C#N)C1 | – | – | – | 43 | – | 38
Cc1cccc(-c2nc(SCCCOc3ccccc3Cl)n3[nH]c(=O)cc3n2)c1 | · | · | – | · | · | ·
O=C(Oc1ccc(/C=N/NC(=O)c2ccccn2)cc1)c1cccc(F)c1 | · | · | – | · | – | ·
Cc1ccc(S(=O)(=O)N2CCCOC2CNC(=O)C(=O)NCCc2c[nH]c3ccccc23)cc1 (stereo not given) | – | – | – | 96.1 | – | 73.1
Cc1ccccc1NC(=O)NCCc1c[nH]c2ccccc12 | – | – | – | – | – | –
CN(N=O)C(=O)N[C@H]1C(O)OC(CO)[C@@H](O)[C@H]1O (stereo not given in full) | – | · | · | · | · | ·
COc1cccc2cc(C(=O)N3CCN(c4ccccn4)CC3)c(=O)oc12 | – | – | – | – | – | 32
O=C(O)C1CC(C2CCCCN2)CN2CCCCC12 (stereo not given) | – | · | · | · | · | ·
Nc1nc(CSc2nc3ccccc3s2)nc(N2CCOCC2)n1 | – | – | – | – | – | 15
COc1ccc(Cl)cc1NC(=O)C/C(C)=N/NC(=O)c1ccc(O)cc1 | – | – | – | 68 | – | 31
O=c1[nH]c2cc(Cl)ccc2c(O)c1-c1ccc(Oc2ccccc2)cc1 | – | · | · | · | · | ·
Cc1nc(-c2ccc(Cl)cc2)sc1C1(C)CC(c2ccccc2Br)=NO1 (stereo not given) | · | · | – | · | – | ·
COc1cc(NC(=O)Cn2c(=O)nc(-c3ccccc3F)c3cc(Cl)ccc32)cc(OC)c1 | · | · | – | · | · | ·
COc1ccc(C(=O)NC(=S)N2CCC(C)CC2)cc1Br | · | – | – | 29 | – | 18
COC(Cn1c(-c2cccc(S(=O)(=O)N(C)C)c2)n[nH]c1=S)OC | – | – | – | – | – | –
CC(=O)n1cc([C@H]2C=C(C(=O)O)O[C@@H](OCCCCO)C2)c2ccccc21 | – | – | – | – | – | –
O=C(Nc1ccc(-c2nc3ccccc3o2)c(O)c1)c1cc(-n2cnnc2)ccc1Cl | – | – | – | – | – | –
COc1ccc(/C=N/NC(=O)c2cc(O)c(O)c(O)c2)cc1Cn1cc([N+](=O)[O-])cn1 | ? | – | – | – | – | –
Cc1cn2c(=O)cc(COC(=O)c3cccc(NC(=O)c4ccc(C(C)(C)C)cc4)c3)nc2s1 | · | · | – | · | · | ·
SMILES | FBPA Giardia inh | LmPK inh | TbPYK inhibitor | Shiga toxin inh | RE007 growth inh | Cycloheximide cs
Fc1cccc(CSc2nc3ccncc3[nH]2)c1 | – | – | – | 50 | – | 32
Cc1ccccc1C(=O)NNC(=O)c1ccc(Br)cc1 | – | – | – | 84 | – | 42
COCCn1c(COc2ccc(C)cc2)nc2ccccc21 | – | – | – | 71.3 | ? | 42.0
O=C(Nc1ccc(OC(F)F)c(Cl)c1)c1cccc(OC(F)F)c1 | ? | – | – | 67 | ? | 43
Oc1cc2c(cc1O)C1c3ccc(O)c(O)c3OCC1(O)C2 (stereo not given) | 6.3µM | ? | 10µM | – | – | –
O=C(COc1ccc([N+](=O)[O-])cc1)Nc1nc2c(s1)CCCC2 | · | · | – | · | · | ·
O=C(O)C(=O)Nc1cccc(C2=NN=N[N]2)c1 | · | · | – | · | · | ·
CC1CN/C(=C\C(=O)c2ccc(Cl)cc2)C(=O)N1 (stereo not given) | – | – | – | – | – | 25
COC(=O)N1N=C(c2ccccc2)CC1(O)C(F)(F)F (stereo not given) | – | – | – | 106 | – | 39
c1cc(NC2CC2)nc(-c2ccoc2)n1 | – | · | · | · | · | ·
Cc1nn(CC(=O)NCc2cccc(F)c2)c(=O)c2c(C)n(-c3ccc(Cl)cc3)nc12 | · | · | – | · | · | ·
COc1ccc(C(=O)/C=C2/C(=O)Nc3ccccc32)cc1 | – | – | – | 58 | – | 21
CCOc1ccc(N2C(=O)c3[nH]nc(-c4ccc(OC)cc4)c3C2c2cccs2)cc1 (stereo not given) | · | · | – | · | · | ·
COC(=O)N1C(=O)[C@@](CC(C)C)(c2ccccc2)N1C(=O)OC | – | – | · | – | · | 15.5
O=C1c2ccccc2C(=O)c2cc(S(=O)(=O)Nc3cccc4cccnc34)ccc21 | ? | · | · | – | · | –
CCOC(=O)c1[nH]c(C)c(C(=O)OCc2ccccc2F)c1C | – | – | – | – | – | 12
